Tau fibril FP: blocks human tau fibril formation measured by polarization; P10636; K18 P301L tau heparin fibrillization, Alexa594 FP, 6 h; Potency, µM (highest dose often 57.7 µM), without a hit: at the highest dose activity, negative = inhibition, most hits filed as inhibitors; 280,000 compounds, 0.39% hits; AID 1468; active = well fitted curve in the direction sought with a large enough effect; inconclusive = small, poorly fitted or top-dose-only effect, or another doubt; inactive = no such curve, though single readings can be large; an effect the other way counts as inactive or inconclusive; note: nearly all actives have a fitted effect of over 55% in size
Target sequence (P10636 561-689 P618L limits assumed): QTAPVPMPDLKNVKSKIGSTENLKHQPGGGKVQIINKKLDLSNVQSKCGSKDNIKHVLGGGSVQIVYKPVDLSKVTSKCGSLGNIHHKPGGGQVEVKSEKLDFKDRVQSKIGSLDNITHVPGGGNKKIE
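Recombinant K18 P301L […], labeled with Alexa 594 at 0.24 uM over 15 uM unlabeled; heparin inducer 20 uM final; 37 C, 6 hr; FP endpoint.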
Tau fluor cs: counter-screen for tau fibril formation inhibitors | tau K18 P301L Alexa594 fluorescence, heparin fibrillization | Potency, µM (series often up to 57.7 µM), for inactives: at the top dose activity change, negative = decrease | 280,000 compounds, 0.93% hits | AID 1463; active = well fitted curve in the direction sought with a large enough effect; inconclusive = small, poorly fitted or top-dose-only effect, or another doubt; inactive = no such curve, though single readings can be large; an effect the other way counts as inactive or inconclusive; note: nearly all actives have a fitted effect of over 55% in size
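Human K18 P301L tau (15 uM unlabeled plus 0.24 uM Alexa 594-labeled, final) in 100 mM sodium acetate pH 7 was mixed with compound and 20 uM heparin and incubated 6 hr at 37 C.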
JMJD2E inh: blocks human JMJD2E demethylase activity | B2RXH2 | JMJD2E catalytic domain, FDH-coupled NADH fluorescence (FDH is formaldehyde dehydrogenase) | Potency, µM (series often up to 57.1 µM), inactives show at the highest dose activity change, negative = inhibition, most hits filed as inhibitors | 230,000 compounds, 1.6% hits | AID 2147;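 note: 0% = wells with enzyme and -100% = buffer wells without enzyme; nearly all actives have a fitted effect of over 50% in size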
ALDH1A1 inh: blocks purified human ALDH1A1 activity. AID 1030. Purified ALDH1A1, NADH fluorescence, propionaldehyde substrate. 220,000 compounds, 7.3% hits. Potency, µM (top dose mostly 75.3 µM), for the others: at the top dose activity, negative = inhibition, usual class: inhibitors. P00352;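 note: plate controls were no enzyme wells and a reference inhibitor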
Target sequence (P00352 whole entry, looked up): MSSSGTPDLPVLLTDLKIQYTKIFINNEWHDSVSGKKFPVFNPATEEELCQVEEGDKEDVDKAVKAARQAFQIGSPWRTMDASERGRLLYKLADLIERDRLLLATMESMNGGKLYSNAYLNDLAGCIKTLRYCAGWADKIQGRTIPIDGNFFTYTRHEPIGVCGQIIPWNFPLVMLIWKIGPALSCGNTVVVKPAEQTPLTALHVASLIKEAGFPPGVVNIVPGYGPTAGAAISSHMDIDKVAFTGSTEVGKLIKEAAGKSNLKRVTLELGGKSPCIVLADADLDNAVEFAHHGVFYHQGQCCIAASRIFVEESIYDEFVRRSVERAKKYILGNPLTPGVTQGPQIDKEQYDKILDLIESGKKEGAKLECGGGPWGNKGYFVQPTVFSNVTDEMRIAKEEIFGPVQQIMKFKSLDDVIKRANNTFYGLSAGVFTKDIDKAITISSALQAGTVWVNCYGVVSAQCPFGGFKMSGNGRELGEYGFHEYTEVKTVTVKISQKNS
HPGD inh: inhibitors of human 15-hydroxyprostaglandin dehydrogenase (HPGD); P15428; purified HPGD, NADH fluorescence kinetic, PGE2 substrate; Potency, µM, for the others: at the highest dose activity change, negative = inhibition, most hits filed as inhibitors; 150,000 compounds, 4.3% hits; AID 894
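NADH formation kinetics: reaction with 30 uM PGE2 and 1 mM NAD+ (final), 20 nM enzyme, Tris-HCl pH 8 with Tween 20, after 15 min compound preincubation at room temperature. Fluorescence change, last versus first of five reads.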
Tau ThT inhib: blocks human tau fibril formation measured by thioflavin T; Potency, µM (doses to about 57.4 µM), without a hit: at the highest dose activity, negative = inhibition, usual class: inhibitors; recombinant tau K18 P301L (four-repeat tau fragment), heparin-induced fibrillization, ThT fluorescence; 270,000 compounds, 2.1% hits; P10636; active = well fitted curve in the direction sought with a large enough effect; inconclusive = small, poorly fitted or top-dose-only effect, or another doubt; inactive = no such curve, though single readings can be large; an effect the other way counts as inactive or inconclusive; note: nearly all actives have a fitted effect of over 55% in size
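Tau K18 P301L fragment (15 uM unlabeled plus 0.24 uM Alexa 594-labeled) in 100 mM sodium acetate pH 7 with compound, fibrillization induced by 20 uM heparin for 6 hr at 37 C. Thioflavin T (30 uM) added, fluorescence read after 1 hr (ex 450, em 510 nm).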
* marks the source's active call; other numbers are inactive results; ? = inconclusive; · = no result shown; [ ] = dose if it differs, or a comment. Shown are actives, neighbours in structure and some others; about 9.9% of the full set was active somewhere. Unless noted, calls come from the whole dose curve; as a rule, active = well fitted inhibition curve with a large enough effect (not every such curve was filed as active); inconclusive = small, poorly fitted or top-dose-only effect, or another doubt; inactive = no such curve, though single readings can be large or run the other way. Unless noted, % is set by controls: 0 for no effect and ±100 for the full control effect; potency is the fitted concentration of half-maximal effect.

SMILES	Tau fibril FP	Tau fluor cs	JMJD2E inh	ALDH1A1 inh	HPGD inh	Tau ThT inhib
COc1cc(NS(=O)(=O)c2ccc(NC(=S)NC(=O)c3sc4ccccc4c3Cl)cc2)ncn1	1%	-9%	1%	22µM*	-16%	?
COCCNCC(=O)Nc1ccc(C)c(S(=O)(=O)N2CCCCC2)c1	-7%	-14%	?	-3%	·	-7%
CCOc1ccccc1-n1nnnc1SCc1nc2ccccc2s1	-3%	-21%	-5%	10µM*	-13%	-7%
CC(C)CC(=O)NC(=S)Nc1ccc(NC(=O)c2ccco2)cc1	2%	-2%	-7%	-7%	14µM*	-14%
CC(C)Oc1ccc(C2c3c(oc4ccccc4c3=O)C(=O)N2CCCN2CCOCC2)cc1 (stereo unspecified)	-1%	-6%	?	8.9µM*	-14%	-23%
CCN(CC)c1ccc(/C=N/NC(=O)c2ccoc2C)cc1	-3%	?	?	·	·	10µM*
Cc1ccc(-c2ccc(/C=C(\C#N)C(=O)Nc3cc(C)nn3-c3ccccc3)o2)cc1	5%	-13%	9%	11%	-8%	3%
Cc1cc(OCC(=O)NC(C)c2ccccc2)ccc1[N+](=O)[O-] (stereo unspecified)	10%	-4%	-2%	25µM*	·	1%
CCn1c2ccccc2c2cc(CN3CCN(Cc4cc(OC)c(O)c(OC)c4)CC3)ccc21	-4%	?	·	·	·	?
COc1cc(-c2nc3cnccn3c2Nc2ccc3c(c2)OCCO3)ccc1O	9%	?	-14%	-15%	22µM*	?
Cc1ccccc1C1C(C#N)=C2N=C(N)c3c(sc4c3CCCCC4)N2C2=C1C(=O)CC(C)(C)C2 (stereo unspecified)	2%	-20%	?	7.1µM*	-5%	?
CCOC(=O)N1CCN(C(=O)COc2cc(=O)n(CC)c3ccccc23)CC1	8%	0%	4%	7%	-1%	-2%
O=C1N=C(N2CCN(c3ccccc3)CC2)S/C1=C/c1cccs1	7%	-19%	4%	?	16µM*	?
Cc1ccccc1NC(=O)C1CCN(S(=O)(=O)c2c(C)noc2/C=C/c2ccco2)CC1	-14%	-8%	·	·	·	1%
CCNS(=O)(=O)c1ccc(NC(=S)NCc2ccco2)cc1	-8%	-10%	?	22µM*	-17%	-9%
CCCOC(=S)Nc1ccccc1	1%	-6%	1%	12%	22µM*	-17%
Cc1cccc(NC(=O)CN2C(=O)N/C(=C/c3cc(C)n(-c4cccnc4)c3C)C2=O)c1	7%	-15%	18µM*	-9%	·	-11%
Cc1cccc(CNc2ccnc(-c3ccccc3C(F)(F)F)n2)c1	·	·	·	7%	·	·
COc1cc(NS(=O)(=O)c2ccc(NC(=S)NC(=O)CC(C)C)cc2)nc(OC)n1	2%	-12%	2%	-18%	-9%	-9%
CCN(CC)c1ccc(C2N(C(=O)N3CCOCC3)CCN2S(=O)(=O)c2ccc(C)cc2)cc1 (stereo unspecified)	7%	-27%	-1%	7.9µM*	-3%	-20%
O=C(Cn1c(=O)oc2ccccc21)N1CCOCC1	-6%	-1%	9%	5%	·	-7%
O=C(NCCCCc1ccccc1)C1CC(c2ccc(C(F)(F)F)cc2)=NO1 (stereo unspecified)	-2%	-3%	10%	·	·	2%
NC(=S)N=Nc1c(O)n(CCCl)c2ccc(Br)cc12	-9%	-19%	9%	7%	·	?
COc1ccc(C(=O)/C=C/c2ccc(N(C)C)cc2)c(OC)c1	-3%	14µM*[quencher]	-3%	·	·	?
Cc1ccc(C(=O)NCc2cccs2)cc1S(=O)(=O)N1CCCCC1	-4%	-10%	-6%	?	1%	-5%
SMILES	Tau fibril FP	Tau fluor cs	JMJD2E inh	ALDH1A1 inh	HPGD inh	Tau ThT inhib
O=C(O)c1ccc(N2C(=O)/C(=C/c3ccc(-c4ccc([N+](=O)[O-])cc4)o3)C=C2c2ccccc2)cc1	?	?	5%	?	·	4.5µM*
O=C1CC(c2ccc(F)cc2)Cc2nc(N3CCc4ccccc43)ncc21 (stereo unspecified)	-2%	-13%	?	?	?	-13%
O=C(Nc1nc(N2C(=O)c3ccccc3C2=O)n(-c2ccccc2)n1)c1ccc(F)cc1	7%	-5%	-8%	20µM*	-7%	-4%
C/C(=N\NC(N)=S)c1ccc[nH]1	·	·	·	-10%[13.5 µM]	-8%	·
Cc1ccc(Nc2nc(-c3c(C)nc4ccccn34)cs2)cc1	?	10µM*[quencher]	?	?	?	11µM*
N#C/C(=C\c1ccc(-c2cccc(Cl)c2)o1)C(=O)Nc1cccc2cccnc12	8%	-17%	-1%	6%	-6%	2.5µM*
COc1ccc(/C=N/O)cc1COc1ccc(NC(C)=O)cc1	?	-6%	2%	2%	25µM*	-9%
Cn1ccnc1SCC(=O)c1ccc(Cl)cc1	-4%	-6%	-6%	14µM*	·	-8%
COc1ccc(C(=O)N2CCC[C@@]3(CCN(c4cccc(-c5ccccc5)c4)C3)C2)cc1	·	·	·	?	-24%	·
Cn1c(CN2CCCCC2)nc2cc([N+](=O)[O-])ccc21	-14%	-4%	-21%	11µM*	·	-3%
CCN1CCN(C(=O)c2cc3c(=O)n(C)c4ccccc4c3n2C)CC1	-3%	-1%	-21%	?	-8%	-15%
O=C(OC(C(=O)NCc1ccc2c(c1)OCO2)c1ccccc1F)c1ccco1 (stereo unspecified)	-3%	-10%	1%	1.6µM*	?	-5%
CC1CCC(NC(=O)C2CC(=O)N(c3ccc4c(c3)OCCO4)C2)CC1 (stereo unspecified)	1%	-4%	-3%	0%	·	-7%
Cc1cc(C)nc(SCC(=O)Nc2ccc(S(=O)(=O)N3CCCCC3)cc2)n1	-7%	-13%	9%	-12%	-18%	-5%
S=C1Cc2ccccc2N1	?	8.9µM*[quencher]	?	·	·	0.71µM*
CCOC(=O)C1=C(C)N=c2s/c(=C\c3ccncc3)c(=O)n2C1c1ccc2c(c1)OCO2 (stereo unspecified)	?	?	?	?	?	25µM*
O=C(O)c1ccccc1-c1nc2ccccc2[nH]1	-4%	8%	?	7%	·	6%
CCCCNC(=O)CCCn1c(=S)[nH]c2cc3c(cc2c1=O)OCO3	-4%	-2%	-2%	5%	16µM*	-2%
NC(=O)c1cc(N2C(=O)C=CC2=O)ccc1Cl	-20%	-14%	-5%	0.79µM*	7.9µM*	?
C=CCNc1ncnc2c1cnn2-c1ccc(C)cc1C	0%	-2%	-16%	0%	14µM*	-3%

High-throughput results as filed in PubChem.
